# Measurements taken from PubChem BioAssay (NCI).
# The panel holds about 83,000 compounds, 20% with a hit somewhere; the sample as a whole holds those more often.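 Single-concentration screen, 48 h exposure, 96-well plates. Endpoint: percent growth. Below 10 = active.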 A number with no mark means an inactive call. Calls of active or inactive are those of the source.
# Test system: TK-10 renal
# Assay: NCI-60 one-dose screen, 48 h (100 = growth as untreated, 0 = no growth, -100 = all killed)
# Details: 10 µM unless noted
row,Compound,growth
1,COc1cc(C(=O)NN=C2c3ccccc3-c3ccccc32)cc(OC)c1OC,55.5%
2,COc1cc(-c2c3c(c(Br)n2Cc2ccccc2)-c2nc(N)sc2CC3)cc(OC)c1OC,119%
3,O=C(Nc1ccc(-c2nc3cc4ccccc4cc3[nH]2)cc1)c1cccc(Br)c1,51.8%
4,Cc1cc(Nc2ccc(OCc3ccccc3)cc2)nc2cc(O)ccc12,73.4%
5,Nc1nonc1-n1nncc1-c1cccnc1,107%
6,N#C/C(=C1\SC(=O)CN1c1ccccc1)c1nc2ccccc2s1,135%
7,Clc1ccc(-c2nnc(COc3ccc(C4=NNC(c5ccco5)C4)cc3)o2)cc1 (stereo not drawn),83.4%
8,CCOC(=O)CSc1c(-c2ccccc2)c2cc(Cl)ccc2[nH]c1=O,107%
9,COC(=O)C1(C)COP(=O)(Nc2ccc(OC)cc2)OC1 (stereo not drawn),108%
10,CC1=C(CC(=O)c2cccc([N+](=O)[O-])c2)C(=O)c2ccccc2C1=O,-43.1% (active)
11,N#Cc1c(N)nc2c(c1N)C(c1ccc(F)cc1)c1ccc(N)cc1O2 (stereo not drawn),116%
12,O=C(Nc1nc2c(s1)CCc1c-2c(Br)n(Cc2ccccc2)c1Br)c1ccccc1,54.9%
13,CN(C)CCNc1cc(-c2ccccc2)nc2ccccc12,-68% (active)
14,O=S(=O)(c1ccc(NC(=S)NC23CC4CC(CC(C4)C2)C3)cc1)N1CCCCC1,111%
15,CCCCc1c(CCC)c(=N)c2ccccc2n1C,84.3%
16,COc1ccccc1N1C(=N)S/C(=C\c2ccc(OCc3ccccc3F)cc2)C1=O,104%
17,Cc1ccc(S(=O)(=O)c2c(COC(=O)c3cccc(C)c3)c(-c3ccccc3)nn2C)cc1,113%
18,COc1ccc(-c2nc(N3CCN(C(=O)C4CCCCC4)CC3)c3c4c(sc3n2)CCCC4)cc1,-40.1% (active)
19,CC(=Nc1ccccc1)C1=C(O)C(Cc2ccc(F)cc2)NC1=O (stereo not drawn),41.9%
20,CCOc1ccccc1CN1CCc2nc3cc(C(C)(C)C)[nH]n3c(=O)c2C1,97.6%

row,Compound,growth
1,COc1cc(C(=O)O/N=C(\N)Cc2cccc3ccccc23)cc(OC)c1OC,-43.8% (active)
2,O=C1OC(c2ccccc2)(c2ccccc2)c2ccsc21,101%
3,COc1ccc2sc(N(Cc3cccnc3)C(=O)c3ccc(C#N)cc3)nc2c1,96.6%
4,O=C(NC1CCN(Cc2ccccc2)CC1)c1cc(C(=O)NC2CCN(Cc3ccccc3)CC2)cc(C(=O)NC2CCN(Cc3ccccc3)CC2)c1,80.8%
5,Oc1c(CN2CCN(c3ccccc3F)CC2)cc(Br)c2cccnc12,-84.1% (active)
6,O=C(Nc1ccc(Cl)cc1)N1CCN(c2ccc3nncn3n2)CC1,42.3%
7,Cc1[nH]c2ccccc2c(=O)c1CC=C(Cl)Cl,43.4%
8,COc1ccc(C)c2sc(N(Cc3cccnc3)C(=O)c3ccc(C#N)cc3)nc12,18%
9,O=C(Cc1ccccc1)NC(c1ccc(Cl)cc1)c1c(O)ccc2ccccc12 (stereo not drawn),17.1%
10,CCOC(=O)C1=CN(C)C=C(C(=O)OCC)C1c1cc(Br)c(OCC)c(OC)c1,43%
11,COc1ccc(/C=C/C(=O)c2ccc3cc(OC)c(OC)cc3c2)cc1OC,65.1%
12,CCC1=C[C@@H]2CN(C1)Cc1c([nH]c3ccccc13)[C@@](C(=O)OC)(c1cc3c(cc1OC)N(C)[C@H]1[C@@](O)(C(=O)OC)[C@H](OC(C)=O)[C@]4(CC)[C@@H]5C[C@@H]5CN5CC[C@]31[C@@H]54)C2,24.2%
13,COc1ccc(-c2nsc3c2NC(=O)CC3c2ccc3c(c2)OCCO3)cc1 (stereo not drawn),43.4%
14,CCCCNc1nc(NC(C)(C)C)nc(NC(C)(C)C)n1,55.9%
15,CCOc1ccc2nc(C)cc(Nc3ccc(Br)cc3)c2c1,119%
16,Cc1ccc(Nc2nc(N)c3ccccc3n2)cc1Cl,81.5%
17,CCOC(=O)C1=C(C)N=c2s/c(=C\c3cc(Cl)ccc3O)c(=O)n2C1c1ccc(OC)cc1 (stereo not drawn),94.1%
18,COC(=O)[C@@H]1CCCN1C(=O)[C@H]1CCCN1C(=O)[C@@H](Cc1c[nH]c2ccccc12)NC(=S)Nc1cc(C(F)(F)F)cc(C(F)(F)F)c1,78.7%
19,COc1ccc(-c2cc(=O)c3c(OC)c4ccoc4c(/C=C/C=O)c3o2)cc1,68.7%

# Test system: ACHN renal
# Assay: as above
# Details: 10 µM unless noted
row,Compound,growth
1,COc1cc(C(=O)NN=C2c3ccccc3-c3ccccc32)cc(OC)c1OC,46.4%
2,COc1cc(-c2c3c(c(Br)n2Cc2ccccc2)-c2nc(N)sc2CC3)cc(OC)c1OC,88.3%
3,O=C(Nc1ccc(-c2nc3cc4ccccc4cc3[nH]2)cc1)c1cccc(Br)c1,35.1%
4,Cc1cc(Nc2ccc(OCc3ccccc3)cc2)nc2cc(O)ccc12,73.8%
5,Nc1nonc1-n1nncc1-c1cccnc1,105%
6,N#C/C(=C1\SC(=O)CN1c1ccccc1)c1nc2ccccc2s1,93.6%
7,Clc1ccc(-c2nnc(COc3ccc(C4=NNC(c5ccco5)C4)cc3)o2)cc1 (stereo not drawn),94.9%
8,CCOC(=O)CSc1c(-c2ccccc2)c2cc(Cl)ccc2[nH]c1=O,97.6%
9,COC(=O)C1(C)COP(=O)(Nc2ccc(OC)cc2)OC1 (stereo not drawn),104%
10,CC1=C(CC(=O)c2cccc([N+](=O)[O-])c2)C(=O)c2ccccc2C1=O,13.8%
11,N#Cc1c(N)nc2c(c1N)C(c1ccc(F)cc1)c1ccc(N)cc1O2 (stereo not drawn),102%
12,O=C(Nc1nc2c(s1)CCc1c-2c(Br)n(Cc2ccccc2)c1Br)c1ccccc1,46.8%
13,CN(C)CCNc1cc(-c2ccccc2)nc2ccccc12,-27.5% (active)
14,O=S(=O)(c1ccc(NC(=S)NC23CC4CC(CC(C4)C2)C3)cc1)N1CCCCC1,93.6%
15,CCCCc1c(CCC)c(=N)c2ccccc2n1C,78.4%
16,COc1ccccc1N1C(=N)S/C(=C\c2ccc(OCc3ccccc3F)cc2)C1=O,69.6%
17,Cc1ccc(S(=O)(=O)c2c(COC(=O)c3cccc(C)c3)c(-c3ccccc3)nn2C)cc1,91%
18,COc1ccc(-c2nc(N3CCN(C(=O)C4CCCCC4)CC3)c3c4c(sc3n2)CCCC4)cc1,33.5%
19,CC(=Nc1ccccc1)C1=C(O)C(Cc2ccc(F)cc2)NC1=O (stereo not drawn),50.9%
20,CCOc1ccccc1CN1CCc2nc3cc(C(C)(C)C)[nH]n3c(=O)c2C1,95.4%

row,Compound,growth
1,COc1cc(C(=O)O/N=C(\N)Cc2cccc3ccccc23)cc(OC)c1OC,42.9%
2,O=C1OC(c2ccccc2)(c2ccccc2)c2ccsc21,97.9%
3,COc1ccc2sc(N(Cc3cccnc3)C(=O)c3ccc(C#N)cc3)nc2c1,91.2%
4,O=C(NC1CCN(Cc2ccccc2)CC1)c1cc(C(=O)NC2CCN(Cc3ccccc3)CC2)cc(C(=O)NC2CCN(Cc3ccccc3)CC2)c1,94.5%
5,Oc1c(CN2CCN(c3ccccc3F)CC2)cc(Br)c2cccnc12,-30.4% (active)
6,O=C(Nc1ccc(Cl)cc1)N1CCN(c2ccc3nncn3n2)CC1,8.04% (active)
7,Cc1[nH]c2ccccc2c(=O)c1CC=C(Cl)Cl,26.8%
8,COc1ccc(C)c2sc(N(Cc3cccnc3)C(=O)c3ccc(C#N)cc3)nc12,5.85% (active)
9,O=C(Cc1ccccc1)NC(c1ccc(Cl)cc1)c1c(O)ccc2ccccc12 (stereo not drawn),10.1%
10,CCOC(=O)C1=CN(C)C=C(C(=O)OCC)C1c1cc(Br)c(OCC)c(OC)c1,54.6%
11,COc1ccc(/C=C/C(=O)c2ccc3cc(OC)c(OC)cc3c2)cc1OC,55.4%
12,CCC1=C[C@@H]2CN(C1)Cc1c([nH]c3ccccc13)[C@@](C(=O)OC)(c1cc3c(cc1OC)N(C)[C@H]1[C@@](O)(C(=O)OC)[C@H](OC(C)=O)[C@]4(CC)[C@@H]5C[C@@H]5CN5CC[C@]31[C@@H]54)C2,19.6%
13,COc1ccc(-c2nsc3c2NC(=O)CC3c2ccc3c(c2)OCCO3)cc1 (stereo not drawn),46%
14,CCCCNc1nc(NC(C)(C)C)nc(NC(C)(C)C)n1,62.9%
15,CCOc1ccc2nc(C)cc(Nc3ccc(Br)cc3)c2c1,99.6%
16,Cc1ccc(Nc2nc(N)c3ccccc3n2)cc1Cl,64.4%
17,CCOC(=O)C1=C(C)N=c2s/c(=C\c3cc(Cl)ccc3O)c(=O)n2C1c1ccc(OC)cc1 (stereo not drawn),99.4%
18,COC(=O)[C@@H]1CCCN1C(=O)[C@H]1CCCN1C(=O)[C@@H](Cc1c[nH]c2ccccc12)NC(=S)Nc1cc(C(F)(F)F)cc(C(F)(F)F)c1,37.2%
19,COc1ccc(-c2cc(=O)c3c(OC)c4ccoc4c(/C=C/C=O)c3o2)cc1,75.4%
